{"source": "PubChem BioAssay (NCATS)", "note": "Inconclusive results are not listed. Values without a mark were called inactive. Activity calls are given as the source filed them. Calls come from the whole dose curve; as a rule, active = well fitted inhibition curve with a large enough effect; inconclusive = small, poorly fitted or top-dose-only effect; inactive = no such curve, though single readings can be large or run the other way. % is set by controls: 0 for no effect and ±100 for the full control effect; potency is the fitted concentration of half-maximal effect."}
{"test": "Confirmatory qHTS for small molecule stabilizers of the endoplasmic reticulum resident proteome: Secreted ER Calcium Modulated Protein (SERCaMP) assay (AID 1508628); note: nearly all actives have a fitted effect of over 40% in size;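 for activity change, negative = decrease: SH-SY5Y cells given compound 16 h then thapsigargin 100 nM for 4 h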", "conditions": "SERCaMP secreted luciferase ER calcium/proteostasis reporter; series mostly up to 76.3 µM; activity change, negative = decrease: at the top concentration", "outline": "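We seeded SH-SY5Y-GLuc-SERCaMP cells, added compounds (three concentrations in the primary run, eleven up to 76.6 uM in confirmation), incubated 16 h, depleted ER calcium with thapsigargin, and read luciferase 4 h later.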", "units": {"activity change, negative = decrease": "%"}}
{"compound": "NS(=O)(=O)c1cc(Cl)c(Cl)c(S(N)(=O)=O)c1", "activity change, negative = decrease": 20.2}
{"compound": "CC(C)C[C@H](NC(=O)c1cc2ccccc2s1)C(=O)N1CCN(C(=O)[C@H](CO)NS(=O)(=O)c2ccc(Cl)cc2Cl)CC1", "Potency": "15.8 µM (active)"}
{"compound": "O=C(CCCN1CCN(c2ccc(F)cc2)CC1)NC1c2ccccc2CSc2ccccc21", "note": "(stereo not drawn)", "activity change, negative = decrease": 117}
